Most compounds without a hit are left out; they make up all but 10% or so of the library.
Pf growth 48h: inhibits P. falciparum growth in the first generation, 48 h; 5.9% of 310,000 active; AID 504832; Potency, µM (highest dose often 28.7 µM), inactives show at the highest dose activity change, negative = inhibition, hits mostly inhibitors; P. falciparum luciferase growth in erythrocytes, 48 h; active = well fitted inhibition curve with a large enough effect; inconclusive = small, poorly fitted or top-dose-only effect, or another doubt; inactive = no such curve, though single readings can be large or run the other way; note: % is set by controls: 0 for no effect and ±100 for the full control effect
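Luciferase-expressing parasites in RBCs, 2% Hct / 0.1% parasitemia final; RPMI 1640 + 0.5% Albumax; 37 C, 5% CO2, one generation; luminescence read-out, lower signal = inhibition.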
NS1 inh: inhibitors of influenza NS1 protein function; Potency, µM (doses to about 46.1 µM), for inactives: top-dose activity, positive = more growth; AID 2326; 0.4% of 270,000 active; note: actives are rising curves; nearly all actives have a fitted effect of over 50% in size
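OD600 was taken as the measure of yeast growth restored by compound in an NS1-expressing S. cerevisiae strain. Cells had been washed out of glucose medium and diluted 1:100 into galactose -URA medium, pH 6.0.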
SARS PLpro yeast: blocks SARS-CoV papain-like protease in a yeast assay. S. cerevisiae expressing SARS-CoV PLpro, growth rescue. Potency, µM (doses to about 32.9 µM), for the others: at the top dose activity, positive = growth rescue, actives largely listed as activators. 0.19% of 330,000 active. AID 485353; note: 0% is about no effect; nearly all actives have a fitted effect of over 55% in size
Pf growth 96h: P. falciparum growth inhibition at 96 hour, primary screen for plastid delayed-death inhibitors; P. falciparum luciferase reporter growth, 96 h; Potency, µM (top dose mostly 28.7 µM), without a hit: at the top dose activity change, negative = inhibition, usual class: inhibitors; 6.9% of 320,000 active; active = well fitted inhibition curve with a large enough effect; inconclusive = small, poorly fitted or top-dose-only effect, or another doubt; inactive = no such curve, though single readings can be large or run the other way; note: % is set by controls: 0 for no effect and ±100 for the full control effect
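Compounds incubated with erythrocytes infected by luciferase-expressing P. falciparum (2% hematocrit, 0.05% parasitemia final) for 96 hours, 37 C in 5% CO2. Growth inhibition scored as decreased luciferase luminescence.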
* = called active by the depositor; u = inconclusive; x = no result shown; [ ] = another dose, or the depositor's remark. Unless noted, calls come from the whole dose curve. Potency is the fitted concentration of half-maximal effect.

SMILES | Pf growth 48h | NS1 inh | SARS PLpro yeast | Pf growth 96h
COCCOC(=O)c1c(NC(=O)CN2CCOCC2)sc(C(N)=O)c1C | -13% | -1% | -5% | x
CNc1nc2c(c(=O)n(C)c(=O)n2C)n1Cc1ccccc1 | 7% | 7% | 4% | 8%
CCc1ccc(C2c3[nH]c4ccccc4c3CCN2C(=O)CNC(N)=O)cc1 (stereo not drawn) | u | 4% | -1% | -14%
COc1ccc(OC)c(S(=O)(=O)Nc2ccc(O)c3ccccc23)c1 | 1.2µM* | 4% | -46% | x
CCOc1nc2cnccc2n(CC(=O)Nc2cccc(C)c2)c1=O | 6% | 4% | u | 13%
Cc1ccc(CNC(=O)c2cc(C)nn2-c2ccccc2)cc1 | 9% | -5% | 1% | 10%
O=C(CN1C(=O)COc2ccccc21)N1CCCC1 | u | u | 14% | 4%
Cn1c(=O)c2sccc2n(Cc2ccccc2)c1=O | -17% | -20% | 4% | -8%
CCCOc1ccc(C(=O)Nc2ccc(S(=O)(=O)N3C[C@@H]4C[C@@H](C3)c3cccc(=O)n3C4)cc2)cc1 | 2.1µM* | x | 0% | 4.7µM*
O=C(CC1CC2CCC1C2)Nc1nc(-c2ccccn2)cs1 (stereo not drawn) | 2.6µM* | 1% | -15% | 4.7µM*
Cc1cc2c(s1)c(C=O)c(C(=O)NCc1ccccc1F)n2C | u | x | 6% | -21%
CCCCN(CC(O)COc1cccc(C)c1)CC(O)COc1cccc(C)c1 (stereo not drawn) | u | -4% | 0% | 1.9µM*
Cc1cccc(OC(C)C(=O)Nc2nc(-c3ccncc3)cs2)c1 (stereo not drawn) | u | x | 2% | u
CCc1ccc(-c2cc(C)no2)cc1S(=O)(=O)NCCN1CCC(C)CC1 | u | -7% | 11% | 8%
O=C(O)/C=C(/C(=O)O)[C@]12CCN3CC4=CCO[C@@H]5CC(=O)N[C@@H]1C5[C@H]4C[C@H]32 (stereo partly drawn) | x | -5% | x | x
COc1ccc(C(=O)c2c(NC(C)=O)sc3c2CCN(C(=O)OC(C)(C)C)C3)cc1 | 8.3µM* | 3% | -1% | 9.3µM*
Cc1ccc(NC(=O)c2c3c(nc4ccccc24)CCC3)cc1S(=O)(=O)N(C)C | -14% | x | -2% | u
COc1ccc(NS(=O)(=O)c2cccc(C(=O)NCC(c3ccco3)N3CCCC3)c2)cc1 (stereo not drawn) | u | x | 0% | 15µM*
Cc1ccc(C(=O)NC2CCN(CCCC(=O)c3ccc(F)cc3)CC2)cc1 | 10µM* | 9% | 7% | u
Cn1c(SCc2cccc([N+](=O)[O-])c2)nc2ccccc2c1=O | 5.2µM* | x | -22% | 10µM*
CCOC(=O)N1CCN(c2ccc(S(=O)(=O)N(Cc3ccccc3)Cc3ccccc3)cn2)CC1 | 13µM* | -36% | u | -29%
C=CS(=O)(=O)c1sc(Cl)c(N2CCOCC2)c1[N+](=O)[O-] | -7% | -77% | -6% | -13%
COc1ccc(CC(=O)NNC(=O)CSc2ccc(C)cc2)cc1 | 18% | 1% | 0% | u
Cc1nn(Cc2ccccc2)c(N)c1C#N | 15% | -6% | -2% | 12µM*
Nc1nc(SCC(=O)N2CCCCC2)[nH]c(=O)c1NC(=O)c1ccccc1F | 3% | -11% | -5% | u
SMILES | Pf growth 48h | NS1 inh | SARS PLpro yeast | Pf growth 96h
CC(C)[C@H]1CN=C2N(C[C@H](C)NC(=O)CCC3CCCCC3)[C@H](Cc3ccc(O)cc3)CN21 | 12µM* | -31% | 0% | 4.1µM*
CCOCCCNC(=O)C1CCN(c2cc(C)nc3c(-c4ccc(OC)c(OC)c4)c(C)nn23)CC1 | 4.1µM* | -5% | 0% | -4%
COc1ccc(CNC(=O)C2CCN(C(=O)Cc3ccccc3)CC2)cc1 | 7% | -3% | 1% | 15%
COc1cccc(NC(=O)Cn2cc(C#N)c3ccccc32)c1 | 15µM* | 18% | -1% | 67%
COc1ccccc1NC(=O)Cn1cc(C#N)c2ccccc21 | x | -3% | 7% | -100%
Cc1ccc(S(=O)(=O)N2CCN(CN3C(=O)CC4(CCCC4)C3=O)CC2)cc1 | u | x | -5% | 15%
CCOc1ccc(OCC)c(-c2c(=O)n(OCc3ccc(C(C)(C)C)cc3)c3ccccc3[n+]2[O-])c1 | u | 5% | 1% | 12µM*
COC(=O)Nc1c(-c2ccccc2)nc2ccccn12 | 8% | -8% | 3% | x
COCCN(CCOC)c1cc(C)c(C#N)c2nc3ccccc3n12 | u | 6% | -4% | 10µM*
CCOC(=O)c1sc(NC(=O)CCN2CCN(C)CC2)c(C(=O)OCC)c1C | 5% | -6% | -1% | 8%
CC(C)c1ccc(OCCCCCN2CCOCC2)cc1 | -11%[0.00184 µM] | 3% | -3% | 34%
Cc1ccc(C(=O)c2c(NC(=O)CSc3nnc(N)s3)sc3c2CCCC3)cc1 | 12µM* | 52% | -18% | 5.2µM*
COc1cc(S(=O)(=O)NCC2COCCO2)ccc1-n1cnnn1 (stereo not drawn) | -17% | 5% | 0% | 12µM*

High-throughput results as filed in PubChem.
